# ASM inhibitor: human S-ASM enzyme inhibition; Potency, µM (highest dose often 57.5 µM), without a hit: at the top dose activity change, negative = inhibition, most hits filed as inhibitors; hit rate 0.006% among 340,000; placental ASM, HMU-PC fluorogenic substrate, 60 min; also: potency is read from the fitted curve at half-maximal effect
# Target sequence (P17405 47-631 limits assumed): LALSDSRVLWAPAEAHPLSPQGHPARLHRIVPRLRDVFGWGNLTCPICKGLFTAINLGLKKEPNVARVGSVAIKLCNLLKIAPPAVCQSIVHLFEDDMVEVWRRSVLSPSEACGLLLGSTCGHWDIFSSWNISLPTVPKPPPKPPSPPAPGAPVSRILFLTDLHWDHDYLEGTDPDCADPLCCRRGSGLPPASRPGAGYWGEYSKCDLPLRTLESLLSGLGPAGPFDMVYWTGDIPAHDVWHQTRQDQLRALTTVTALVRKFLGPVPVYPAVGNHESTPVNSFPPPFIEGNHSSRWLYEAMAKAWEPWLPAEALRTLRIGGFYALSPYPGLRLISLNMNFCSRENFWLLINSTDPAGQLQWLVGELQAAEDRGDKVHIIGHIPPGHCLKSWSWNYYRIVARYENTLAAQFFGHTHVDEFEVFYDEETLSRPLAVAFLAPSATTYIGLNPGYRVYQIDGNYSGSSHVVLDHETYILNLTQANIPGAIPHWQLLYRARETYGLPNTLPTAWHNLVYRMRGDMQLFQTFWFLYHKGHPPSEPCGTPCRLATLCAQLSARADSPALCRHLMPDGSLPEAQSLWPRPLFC
#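 Steps: dispense placental human ASM, pin compound, wait 10 min at room temperature, add HMU-PC0 substrate at 9 uM final, incubate 60 min at 37 °C, add stop solution raising pH to 10, read fluorescence.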
# IL-1B inflam inh: inhibitors of inflammasome signaling (IL-1 beta secretion). THP-1 LPS/ATP IL-1B secretion, AlphaLISA, 16 h; active compounds read low. activity change, % at 57.5 µM. hit rate 4.7% among 360,000. AID 743279; in the data active = activity change below about -50%; inconclusive = mostly about -30% to -49%; also: % is scaled to controls: 0 for no effect and ±100 for the full control effect
#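 Secreted IL-1B measured by AlphaLISA bead assay after 16 h compound exposure of THP-1 cells; compounds (final up to 57.5 uM) added 1 h before LPS (250 ng/mL) and ATP (1.25 mM) stimulation; lower signal means less secretion.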
# TGFb inhibitor: blocks TGF-b signaling; HepG2 CAGA-GFP TGF-b/SMAD3 reporter, GFP fluorescence, 18 h; TGF-beta stimulated, 500 pg/mL final; Potency, µM (highest dose often 46.1 µM), for inactives: at the highest dose activity, negative = inhibition, most hits filed as inhibitors; hit rate 1.2% among 410,000; AID 588855; also: potency is read from the fitted curve at half-maximal effect; % is scaled to controls: 0 for no effect and ±100 for the full control effect; nearly all actives have a fitted effect of over 65% in size
#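 GFP signal (ex488/em500-530) from TGF-beta-stimulated HEPG2 CAGA-GFP cells, 500 pg/mL final, 18 h at 37 degrees C in DMEM plus 1% FBS, normalized to unstimulated and DMSO-stimulated controls.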
# HepG2 tox: HepG2 cytotoxicity, counter-screen for TGF-b inhibitors; hit rate 0.76% among 410,000; Potency, µM (series often up to 46.1 µM), inactives show at the highest dose activity change, negative = cytotoxicity, most hits filed as cytotoxic; AID 588856; HepG2 CAGA-GFP viability, ATP luminescence, 18 h; also: potency is read from the fitted curve at half-maximal effect
#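 CellTiter-Glo luminescence gave cytotoxicity after 18 hours at 37 degrees C. The cells were HepG2 CAGA-GFP in 1% FBS DMEM, stimulated with 500 pg/mL TGF-beta after compound addition. %Activity was normalised to no-cell wells (complete cell-killing) and DMSO (no toxicity), and curves were fitted and classified.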
# TDP1 cell CPT: growth inhibition of DT40 Tdp1-/-;hTDP1 cells with camptothecin (screen for TDP1 inhibitors); chicken DT40 Tdp1-/-;hTDP1 cells + 20 nM CPT, ATP luminescence, 48 h; hit rate 12% among 420,000; AID 686979; Potency, µM (titrated, usually from 46.2 µM), inactives show at the highest dose activity change, negative = growth inhibition, most hits filed as inhibitors; also: potency is read from the fitted curve at half-maximal effect; % is scaled to controls: 0 for no effect and ±100 for the full control effect; nearly all actives have a fitted effect of over 55% in size
#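 Chicken DT40 Tdp1-/- cells complemented with human TDP1, 400 cells/well, exposed to compounds plus 20 nM camptothecin for at least 48 h at 37 C; viability read as ATP content by CellTiter-Glo luminescence.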
# TDP1 cell noCPT: qHTS for Inhibitors of human tyrosyl-DNA phosphodiesterase 1 (TDP1): qHTS in cells in absence of CPT; AID 686978, 2013; hit rate 15% among 420,000; DT40 Tdp1-/- hTDP1 cells, no CPT, ATP luminescence, 48 h; Potency, µM (series often up to 46.2 µM), for the others: top-dose activity change, negative = growth inhibition, usual class: inhibitors; also: potency is read from the fitted curve at half-maximal effect; % is scaled to controls: 0 for no effect and ±100 for the full control effect; nearly all actives have a fitted effect of over 55% in size
#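 No-CPT arm: Tdp1-/-;hTDP1 DT40 cells (400/well) plus compounds, incubated ≥48 hr at 37 °C. Readout CellTiter-Glo luminescence.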
# An asterisk follows results filed as active; i = inactive; ? = inconclusive; / = no result given; ! = not confirmed by another sample; [ ] = another dose, or the depositor's remark. Sampled rows, rich in hits. Any-hit rate of the full collection: about 19%. Unless noted, calls follow the shape of the dose curve; as a rule, active = well fitted curve in the direction sought with a large enough effect; inconclusive = small, poorly fitted or top-dose-only effect, or another doubt; inactive = no such curve, though single readings can be large; an effect the other way counts as inactive or inconclusive.
SMILES,ASM inhibitor,IL-1B inflam inh,TGFb inhibitor,HepG2 tox,TDP1 cell CPT,TDP1 cell noCPT
CC(C)c1nnc(SCC(=O)N2CCc3ccccc32)n1N,2%,-29,20%,-6%,7%,-14%
COc1ccc(-c2cn3cccnc3n2)cc1NC(=O)c1ccc(Br)o1,241%,-54*,-18%,1%,16µM*,?
Cc1cccc(NC(=O)C(C)Sc2nnc(-c3cccnc3)o2)c1 (stereo not given),-2%,-10,5%,-9%,-47%,?
O=C(OCC(=O)N(CCc1ccccc1)Cc1ccccc1)c1ccccc1O,-2%,5,2%,2%,18µM*,?
COc1ccc(CCNC(=O)Nc2ccc3c(c2)c(=O)n(C)n3CC=C(C)C)cc1OC,/,3,-4%,-17%,?,?
O=C(C1=C[C@H](c2coc3ccccc3c2=O)C[C@H](OCCCCO)O1)N1CCN(Cc2ccc3c(c2)OCO3)CC1,6%,/,?,-11%,21µM*,16µM*
CCN(CC)C(=O)C(=O)Nc1ccc(OC)c(Cl)c1,-1%,16,2%,-1%,10%,6%
O=C(Nc1ccncc1)Nc1ccc(F)c(Cl)c1,-9%,?,-25%,-31%,16µM*,?
CC(C)N(C(=O)CSc1nn2c(=O)c(C(C)(C)C)nnc2s1)c1ccccc1,2%,-50*,0%,-1%,21µM*,?
Cc1ccccc1C1(CC(=O)N2CCOCC2)CC(=O)N(Cc2cccnc2)C1=O (stereo not given),/,/,/,/,16%[9.04 µM],-7%
COC(=O)CC1COc2ccccc2N1S(=O)(=O)c1ccc(OC)cc1 (stereo not given),1%,25,-21%,-7%,3.7µM*,5.2µM*
COC(=O)C[C@@H]1CC[C@H](NC(=O)c2ccccc2)[C@@H](CO)O1,/,7,/,/,-3%,-3%
CCn1c(=O)n(CC)c2cc(N3CCCCC3)c(NC(=O)Nc3cc(C)cc(C)c3)cc21,/,/,-14%,-9%,5.8µM*,6.5µM*
CCc1nnc(SCc2cc(C)ccc2C)c2cc3sc(C)cc3n12,/,/,?,-15%,?,?
Cc1nnc(NC(=O)c2ccc3ccccc3c2)o1,-1%,-57*,0%,-14%,?,?
CCN(C(=S)Nc1ccc(OC(F)F)cc1)C1CCCCC1,-3%,?,2%,6%,-1%,-23%
Cc1cc(C)n(CC(=O)N/N=C/c2ccc([N+](=O)[O-])s2)n1,-3%,?,?,-84%,23µM*,?
CCN1CCN(c2ccc(N=Cc3ccccc3O)cc2)CC1,6%,62,0%,-39%,-14%,?
CCOC(=O)C1CCCC12Nc1cccc3cccc(c13)N2 (stereo not given),-5%,-11,-10%,-6%,18µM*,15µM*
O=C(COc1cccnc1[N+](=O)[O-])NC1CCS(=O)(=O)C1 (stereo not given),4%,13,7%,9%,-7%,-5%
Cc1ccc(CS(=O)(=O)Cc2ccc(C(=O)NCc3cccs3)o2)cc1,6%,-5,-3%,-1%,18µM*,-25%
C[C@H]1CN([C@@H](C)CO)S(=O)(=O)c2ccc(Br)cc2O[C@H]1CN(C)Cc1ccccc1,/,-9,?,-53%,?,?
CCc1ccc(-c2cc3c(=O)n(CC(=O)NCCCN4CCN(CC)CC4)nc(C)n3n2)cc1,0%,?,0%,-1%,18µM*,?
Cc1ccc(-c2cc3ncc4c(n3n2)-c2ccccc2OC4)cc1,/,/,4%,-12%,-24%,-30%
CCn1c(SCC(=O)N(C)C)nc2cc(S(=O)(=O)N3CCOCC3)ccc21,3%,-2,-20%,-16%,-10%,-8%
SMILES,ASM inhibitor,IL-1B inflam inh,TGFb inhibitor,HepG2 tox,TDP1 cell CPT,TDP1 cell noCPT
COc1ccc(S(=O)(=O)N(C)c2ccc(C(=O)Nc3ccccc3C(=O)N3CCOCC3)cc2)cc1OC,-1%,-6,-7%,-28%,?,-14%
Cc1csc(=O)n1CCC(=O)OCC(=O)Nc1ccc(S(N)(=O)=O)cc1,2%,11,-3%,-11%,-27%,13%
Cn1c(-c2ccccc2)cc(=O)cc1-c1ccccc1,/,19,22%,-1%,-8%,-18%
CC1(C)Cc2c(sc(NC(=O)COc3ccc(Cl)cc3)c2C(N)=O)C(C)(C)N1,-18%,-16,0%,4%,?,-1%
COc1ccc(CCNc2nc3c(-c4cccc(C)c4)nnn3c3ccccc23)cc1OC,/,/,-9%,-17%,22%,-3%
Cc1nc(C)c2c(=O)cc(-c3ccccc3)[nH]c2n1,215%,42,24%,-16%,4.5µM*,5.6µM*
Cc1nc(C(=O)Nc2cccc(Cl)c2)nn1-c1cc(OC(C)C)c(Cl)cc1Cl,-3%,-5,?,23%,16µM*,?
CC(=O)c1ccc(S(=O)(=O)Nc2ccc(N3CCOCC3)cc2)cc1,-1%,5,5%,7%,-2%,-18%
COc1ccc2cc(N3CCCC3=O)ccc2c1,-1%,-15,-3%,-3%,?,?
CC(=O)c1ccc(NC(=O)CC2Nc3cccc4cccc(c34)NC2=O)cc1 (stereo not given),-4%,-13,-11%,-1%,18µM*,16µM*
CCCCCCSc1cc(-c2nc3ccc(C)cn3c2NCc2ccccc2)ccc1OC,247%,-51*!,?,-16%,23µM*,9.2µM*
CC(C)(C)n1ncc2c(=O)n(Cc3c(F)ccc(Cl)c3Cl)cnc21,/,/,7%,-5%,/,/
O=c1[nH]c(C2CCCN(S(=O)(=O)c3ccc(F)cc3)C2)nc2c1nnn2Cc1ccc(F)cc1 (stereo not given),?,-2,?,-37%,-14%,?
COC(=O)c1cc(-c2ccc(S(=O)(=O)N3CCCCC3)cc2)c(C(F)(F)F)s1,-1%,9,19%,23%,?,23µM*
CC(=O)NC(C)(c1ccccc1)c1nc(-c2ccc(F)c(Cl)c2)cs1 (stereo not given),/,-13,-8%,-28%,15µM*,23µM*
COc1ccc2cc(CN(CC3CCCO3)C(=O)Nc3ccccc3OC)c(=O)[nH]c2c1 (stereo not given),-3%,-27,-7%,1%,4.1µM*,4.6µM*
O=C(COC(=O)c1cc(S(=O)(=O)N2CCCC2)ccc1O)NCCc1ccccc1,8%,17,-2%,-2%,4%,-22%
CCOC(=O)c1ccc(NC(=O)CC2Nc3cc(C)c(C)cc3NC2=O)cc1 (stereo not given),/,/,-7%,-3%,?,?

# Bioassay records as filed in PubChem BioAssay.
